Screening results deposited in PubChem by National Center for Advancing Translational Sciences (NCATS).
Rows were chosen to be rich in hits. Some 2.4% of all compounds tested hit in one or more screens of this group.
D2 PAM-1 = positive allosteric modulators of human D2 dopamine receptor | P14416 | HEK293 T-REx D2, calcium flux, EC20 dopamine potentiation | potentiation, % at 10 µM | actives 0.34% (n = 340,000) | AID 485347;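 active means potentiation over 3 SD above the plate norm, cut at about 30% in these data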
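Potentiation of an EC20 dopamine calcium response is measured in a force-coupled, tetracycline-inducible Hek293 Trex D2 line. Compound-only kinetic reads over 180 s flag agonists before dopamine addition.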
D2 ag-1 = agonists of human D2 dopamine receptor. HEK293 T-REx D2 cells, calcium flux agonist mode. actives 0.53% (n = 340,000). activation, % at 2 µM. P14416;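 active means activation over 3 SD above normal in the single-dose calcium agonist read, cut at about 30% in these data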
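Agonism is scored from calcium flux in a force-coupled, inducible HEK293 cell line expressing D2, read kinetically for 180 s after compound addition against dopamine controls.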
D2 antag = antagonizes the human D2 dopamine receptor. actives 2% (n = 340,000). P14416. HEK293 TREx D2 cells, calcium flux, dopamine EC80. inhibition, % at 10 µM; in the data active means inhibition above about 30%; inactive means below that, where a call was filed
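Tetracycline-induced HEK293 TREx cells expressing D2 receptor forced-coupled to calcium signalling, loaded with no-wash calcium dye. Compounds added and calcium flux read 180 s, then dopamine added at EC80 and read a further 180 s.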
B2AR arrestin = beta2AR (human) beta-arrestin recruitment activity; Potency, µM (titrated, usually from 46.1 µM), actives largely listed as activators; beta-arrestin recruitment to beta2AR, cell-based reporter; P07550; actives 0.02% (n = 330,000); active means well fitted activation curve with a large enough effect; further: nearly all actives have a fitted effect of over 65% in size
Target sequence (P07550 whole entry, looked up): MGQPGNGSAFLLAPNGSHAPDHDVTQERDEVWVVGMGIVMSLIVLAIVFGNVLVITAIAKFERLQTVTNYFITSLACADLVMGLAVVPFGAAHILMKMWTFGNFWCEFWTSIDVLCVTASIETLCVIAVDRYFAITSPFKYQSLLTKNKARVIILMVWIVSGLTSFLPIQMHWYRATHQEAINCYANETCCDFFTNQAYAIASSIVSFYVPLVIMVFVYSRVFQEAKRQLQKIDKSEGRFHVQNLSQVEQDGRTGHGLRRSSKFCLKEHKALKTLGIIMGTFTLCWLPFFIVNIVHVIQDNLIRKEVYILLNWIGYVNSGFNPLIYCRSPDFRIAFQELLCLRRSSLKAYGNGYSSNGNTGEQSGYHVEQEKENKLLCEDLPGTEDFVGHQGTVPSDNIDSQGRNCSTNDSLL
D2 ag-2 = activates the human D2 dopamine receptor; P14416; DiscoveRx PathHunter D2 beta-arrestin, luminescence, 90 min; 100% = 57 uM dopamine signal; actives 0.084% (n = 360,000); activation, % (no concentration beside the values); in the data active means activation above about 40%
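Agonist mode: compounds alone added to overnight-plated D2 PathHunter cells for 90 min at 37 C, with 57 uM final dopamine (EC100) defining full response. Beta-arrestin recruitment detected by chemiluminescent reagent, read after 1 h at ambient temperature.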
D2 PAM-2 = human D2 receptor positive allosteric modulation | P14416 | DiscoveRx D2 beta-arrestin cells, luminescence, 90 min; 100% = 57 uM dopamine signal | potentiation, % (test concentration not listed) | actives 0.23% (n = 360,000); in the data active means potentiation above about 50%
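PathHunter beta-arrestin assay in DiscoveRx D2 cells. Compounds were added with an EC20 of dopamine (50 nM final) for 90 min at 37 deg C. Luminescence was read 1 h after detection reagent, with 57 uM dopamine as the EC100 control.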
Numbers stand for hits.

For COc1ccc(C2=NN(C(=O)CSc3nc(=O)n4cc(C)ccc4n3)C(c3ccc(C)cc3)C2)cc1 (stereo not drawn) the results were D2 PAM-1 inactive, D2 ag-1 inactive, D2 antag 41, B2AR arrestin inactive, D2 ag-2 inactive and D2 PAM-2 inactive.
Screening CCOc1cc(C)c(S(=O)(=O)NC2CC(C)(C)NC(C)(C)C2)cc1C returned D2 PAM-1 inactive, D2 ag-1 inactive, D2 antag inactive, B2AR arrestin inactive, D2 ag-2 inactive and D2 PAM-2 inactive.
COc1ccc(CCN(C)Cc2nc(Cc3ccc(OC)c(OC)c3)no2)cc1OC was read as D2 PAM-1 inactive, D2 ag-1 inactive, D2 antag 37, B2AR arrestin inactive, D2 ag-2 inactive and D2 PAM-2 inactive.
Screening CC1(C)CC(CCC(=O)NC(=S)Nc2ccccc2Cl)C(=O)O1 (stereo not drawn) returned D2 PAM-1 inactive, D2 ag-1 inactive, D2 antag inactive, B2AR arrestin inactive, D2 ag-2 inactive and D2 PAM-2 inactive.
Screening Cc1ccc(Nc2c(F)c(F)c(F)c(F)c2C(=O)O)cc1 returned D2 PAM-1 inactive, D2 ag-1 inactive, D2 antag inactive, B2AR arrestin inactive, D2 ag-2 inactive and D2 PAM-2 inactive.
CC1CC(C)CN(CCCNC(=O)COc2cc(=O)n(C)c3ccccc23)C1 (stereo not drawn) was read as D2 PAM-1 inactive, D2 ag-1 inactive, D2 antag inactive, B2AR arrestin inactive, D2 ag-2 inactive and D2 PAM-2 inactive.
`O=C1CC(=O)Nc2cc(S(=O)(=O)N3CCOc4ccccc43)ccc2N1` gave D2 PAM-1 inactive, D2 ag-1 inactive, D2 antag inactive, B2AR arrestin inactive, D2 ag-2 inactive and D2 PAM-2 inactive.
`O=C1Nc2ccccc2C1Cc1ccccn1` (stereo not drawn) gave D2 PAM-1 inactive, D2 ag-1 inactive, D2 antag inactive, B2AR arrestin inactive, D2 ag-2 inactive and D2 PAM-2 inactive.
Screening N#Cc1c(-c2ccco2)nc(SCc2ccc(F)cc2)[nH]c1=O returned D2 PAM-1 inactive, D2 ag-1 inactive, D2 antag inactive, B2AR arrestin inactive, D2 ag-2 inactive and D2 PAM-2 inactive.
CCOc1ccc(N(CC(=O)NCC(C)C)S(C)(=O)=O)cc1 was read as D2 PAM-1 inactive, B2AR arrestin inactive, D2 ag-2 inactive and D2 PAM-2 inactive.
`COc1nc(OC)nc(N2CCCCCC2)n1` gave D2 PAM-1 inactive, D2 ag-1 inactive, D2 antag 33.0, B2AR arrestin inactive, D2 ag-2 inactive and D2 PAM-2 inactive.
For COc1ccc(OC)c(C=C2CCc3ccccc3C2=O)c1 the results were D2 ag-2 inactive and D2 PAM-2 inactive.
`Clc1cccc(N2CCN(CCNc3nc4ccccc4n4cnnc34)CC2)c1` gave D2 PAM-1 inactive, D2 ag-1 inactive, D2 antag 41.8, B2AR arrestin inactive, D2 ag-2 inactive and D2 PAM-2 inactive.
CCOC(=O)c1cc2cc(OCc3ccccc3)ccc2nc1C was read as D2 PAM-1 inactive, D2 ag-1 inactive, D2 antag inactive, B2AR arrestin inactive, D2 ag-2 inactive and D2 PAM-2 inactive.
`CC(=O)Nc1ccc(S(=O)(=O)N2CCN(CC(=O)N3CCOCC3)CC2)cc1` gave D2 PAM-1 inactive, D2 ag-1 inactive, D2 antag 37, B2AR arrestin inactive, D2 ag-2 inactive and D2 PAM-2 inactive.
Screening CC1CN(Cc2c(O)ccc3c(=O)c(-c4ccccc4Cl)coc23)CC(C)O1 (stereo not drawn) returned D2 PAM-1 inactive, D2 ag-1 inactive, D2 antag inactive, B2AR arrestin inactive, D2 ag-2 inactive and D2 PAM-2 inactive.
For CC(Oc1ccccc1)C(=O)N=Nc1c(O)[nH]c2ccc([N+](=O)[O-])cc12 (stereo not drawn) the results were D2 PAM-1 inactive, D2 ag-1 inactive, D2 antag inactive, B2AR arrestin inactive, D2 ag-2 inactive and D2 PAM-2 inactive.
For O=C(COC(=O)/C=C/c1ccc(Cl)cc1)NC(=O)NCc1ccccc1 the results were D2 PAM-1 inactive, D2 ag-1 inactive, D2 antag 44, B2AR arrestin inactive, D2 ag-2 inactive and D2 PAM-2 inactive.
CC(=O)c1sc(NC(=O)C2COc3ccccc3O2)nc1C (stereo not drawn) was read as D2 PAM-1 inactive, D2 ag-1 inactive, D2 antag inactive, B2AR arrestin inactive, D2 ag-2 inactive and D2 PAM-2 inactive.
Screening Cc1ccccc1C(=O)N(Cc1ccc(N(C)C)cc1)Cc1ccco1 returned D2 PAM-1 inactive and D2 ag-1 inactive.
Screening O=C(O)c1ccc(N/N=C/C2=C(N3CCOCC3)C(=C\c3ccccc3)/CC2)cc1 returned D2 PAM-1 inactive, D2 ag-1 inactive, D2 antag inactive, B2AR arrestin inactive, D2 ag-2 inactive and D2 PAM-2 50.8.
For CC(C)n1cnc2c(Nc3ccc(C(=O)O)cc3)nc(Cl)nc21 the results were D2 PAM-1 inactive, D2 ag-1 inactive, D2 antag inactive, B2AR arrestin inactive, D2 ag-2 inactive and D2 PAM-2 inactive.
`CC(=O)N(C)c1nnc(-c2ccccn2)s1` gave D2 PAM-1 inactive, D2 ag-1 inactive, D2 antag 42.6, B2AR arrestin inactive, D2 ag-2 inactive and D2 PAM-2 inactive.
`NC(=S)N=Nc1c(O)cc(O)c2[nH]c(=O)ccc12` gave D2 ag-2 inconclusive and D2 PAM-2 66.
For COCCCN1CCN(C2Cc3ccccc3Sc3ccc(Cl)cc32)CC1 (stereo not drawn) the results were D2 PAM-1 inactive, D2 ag-1 inactive, D2 antag 107.0, B2AR arrestin inactive, D2 ag-2 inactive and D2 PAM-2 inactive.
`C/C(CC(=O)Nc1ccc2c(c1)OCCO2)=N\NC(=O)C(=O)Nc1ccccc1C` gave D2 PAM-1 inactive, D2 ag-1 inactive, D2 antag 32.0, B2AR arrestin inactive, D2 ag-2 inactive and D2 PAM-2 inactive.
Screening COCCn1c(=O)[nH]c2cc(C(=O)Nc3cccc(F)c3)ccc2c1=O returned D2 PAM-1 inactive, D2 ag-1 40, D2 antag inactive, B2AR arrestin inactive, D2 ag-2 inactive and D2 PAM-2 inactive.
Screening O=c1cc(-c2ccco2)nc(SCc2cccc(Cl)c2)[nH]1 returned D2 PAM-1 inactive, D2 ag-1 inactive, D2 antag inactive, B2AR arrestin inactive, D2 ag-2 inactive and D2 PAM-2 54.
For COc1ccc(CNS(=O)(=O)c2ccc3c(c2)N(C(C)=O)CCO3)cc1 the results were D2 PAM-1 inactive, D2 ag-1 inactive, D2 antag inactive, B2AR arrestin inactive, D2 ag-2 inactive and D2 PAM-2 inactive.
`CC1CCN(CCCNC(=O)COc2cc(=O)n(C)c3ccccc23)CC1` gave D2 PAM-1 inactive, D2 ag-1 inactive, D2 antag 34, B2AR arrestin inactive, D2 ag-2 inactive and D2 PAM-2 inactive.
Screening C#CCN(C)Cc1ccccc1 returned D2 PAM-1 inactive, D2 ag-1 inactive, D2 antag 32, B2AR arrestin inactive, D2 ag-2 inactive and D2 PAM-2 inactive.
